Test results published in the supplement of paper PMC11417369.
Over roughly 25,000 sequences, “ln(normalized median fluorescence intensity)” has its median near 7.1; the highest 2% begin near 10. The list comes from a sample in which the highest values are over-represented; it also holds similar and randomly drawn sequences.

tested on: PfSIP2 AP2 domain 1 (GST-tagged); test: gcPBM binding intensity (ln(normalized median fluorescence intensity)); higher = stronger DNA binding
Outline: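 After 1 h on an Agilent 4 × 180k array of primer-extended double-stranded 36-bp intergenic genomic probes and negative controls, bound GST-tagged P. falciparum DNA-binding domains were detected with Alexa488 anti-GST antibody and scanned at 488 nm. The domains had been expressed in E. coli, and binding took place in 1× PBS with 1% milk, 0.2 mg/ml BSA, 0.5% salmon testes DNA and 0.03% Triton X-100. Binding intensity is the highest Masliner-normalised natural-log median intensity across replicate spots of either probe orientation.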

Compared with “TGTCTTGTAAATTATTGTACTATTTAAAGTATACAA [XGTACX_site7864]”, “TATGAATTTATCTACAACATTTGAAATAAATTAAAA [CACACA_negctrl_site79]” is lower in “gcPBM binding intensity (ln)” value: 7.21 for the first, 6.72 for the second.

First: TTGTTTATCAACAGCACACACAACAACAACAACAAC [CACACA_site458]
Second: AAATATAATAATAATTTAAGAATCTAATATTTTATA [CACACA_negctrl_site831]
The “gcPBM binding intensity (ln)” value of the first is higher: 7.25 for the first, 6.59 for the second.

Compared with “ATACGATTGCAGTCAAAAAGGAAAATATAAAAAAAG [XGTACX_negctrl_site124]”, TTTTTTTTTTTTCACGTGCACTATACATATAAGTAA is higher in “gcPBM binding intensity (ln)” value: 7.29 for the first, 10.5 for the second.

Compared with “TTTTTTTTTTTTTCAAGTACATATATATATATATAA [XGTACX_site2098]”, “TTTTACGTGAGTAATACACACATATAAGTTTATATA [CACACA_site4120]” is lower in “gcPBM binding intensity (ln)” value: 7.58 for the first, 6.74 for the second.

Compared with “AATATAATATTATATAGTACATATTTCTTTTATTTT [XGTACX_site22]”, “ACACATACACATTAGGTGCATATATTTCAATATTAC [GTGCAC_site9423]” is higher in “gcPBM binding intensity (ln)” value: 6.82 for the first, 10.3 for the second.

First: AAAATTTCAATAAATACACACATATATATATATATT [CACACA_site1685]
Second: TTTTCAAAAATATATACACACATGCATATTACGGTG [CACACA_site775]
The “gcPBM binding intensity (ln)” value of the first is higher: 7.07 for the first, 6.98 for the second.

Compared with “TTGTTGTATTATTTATGTACATATGTATATGTATAT [XGTACX_site1315]”, “TATTGTATATAATAAACACACAATATTAAAAATATA [CACACA_site1057]” is lower in “gcPBM binding intensity (ln)” value: 7.17 for the first, 6.8 for the second.

Going from “AATATTGTATATAATAAACACACAATATTAAAAATA [CACACA_site8262]” to “ACAAAAAAAAACGTGGTGCATTAATAATATTGTATA [GTGCAC_site9469]”, the “gcPBM binding intensity (ln)” value rises from 6.99 to 10.3.

First: ATATGGTGATATAGGTGTACATTTTGATGCTTATTT [XGTACX_site4283]
Second: AGCATTTTAAGTTATACACACATTTTGAATCTATAT [CACACA_site7599]
The “gcPBM binding intensity (ln)” value of the first is higher: 6.95 for the first, 6.89 for the second.

Compared with “TTATTTTCTTTCTATGCACACGCACGTATTTGCCCA [CACACA_site9104]”, “ATTTTCTTTCTATGCACACGCACGTATTTGCACCCA [CACACA_site3350]” is higher in “gcPBM binding intensity (ln)” value: 7.91 for the first, 11.9 for the second.

First: CACCCGCACGTATTTGCACACATTGCCACGTAATTA [CACACA_site5786]
Second: TACATAAATTTTAATACATGCAAATAAAATATATAA [TGCATGCA_site131]
The “gcPBM binding intensity (ln)” value of the first is higher: 7.76 for the first, 6.94 for the second.

First: TAAAAATAAATAAATACATGCACCAAAAATAAATTT [TGCATGCA_site801]
Second: TTAAAAAAATATAATACACACCAAAAATATGCACAT [CACACA_site5209]
The “gcPBM binding intensity (ln)” value of the first is higher: 10.2 for the first, 9.27 for the second.

First: TCCTATGATGATGATAGTACATATGAGTTCAAAAAA [XGTACX_site273]
Second: CACCAATTCATATGCACACACATCTGCATATTATAT [CACACA_site1773]
The “gcPBM binding intensity (ln)” value of the first is lower: 6.81 for the first, 7.43 for the second.

First: CCATGTAGTGAATAGGTGCATATCAAAAAAAAAAAA
Second: GGAAAATTATCAATAGCATGCAAAATGTGAATATTA [TGCATGCA_site901]
The “gcPBM binding intensity (ln)” value of the first is higher: 11 for the first, 6.83 for the second.

Going from “TATATAATATATATAGTGCATAAGTTCAAAAGAATA [GTGCAC_site9805]” to “CATATAAATAGACACACACACACATATAAATAAATA [CACACA_site7156]”, the “gcPBM binding intensity (ln)” value falls from 8.73 to 7.23.

First: AAAACAATAATATACTGTACATATATATAATAACAT [XGTACX_site6188]
Second: ATGGTATAAAAAAATACACACTTATATATATTCTTA [CACACA_site4427]
The “gcPBM binding intensity (ln)” value of the first is higher: 7.13 for the first, 6.86 for the second.

Going from “TGTATATGTGAAGCAAGGGATGCGGCAGACATAACA [CACACA_negctrl_site1339]” to “ATATATTATGGGTGTGCACACAATATTTATATGTTC [CACACA_site2270]”, the “gcPBM binding intensity (ln)” value rises from 7.07 to 8.64.

Going from ATATGAAACATGAAGGTGCATAATGTGTATATTTAT to “CACATATATATGTGTGCATGTTGTATTATATATTTA [TGCATGCA_site632]”, the “gcPBM binding intensity (ln)” value falls from 10.8 to 8.48.

First: GTATTATTTTATGATGCATGTGTATTTCATATATGC [TGCATGCA_site660]
Second: TTTATTTATGTGTGGGTGCATATACGTATGATGTAT
The “gcPBM binding intensity (ln)” value of the first is lower: 6.98 for the first, 10.6 for the second.

Compared with “TTATTTTATTTAGGGTGTACCCAATTTTTCCATATG [XGTACX_site4957]”, “ATTTATATATATGTATGTACGTATGTGTGTATATGT [XGTACX_site7587]” is higher in “gcPBM binding intensity (ln)” value: 6.78 for the first, 7.73 for the second.

Going from “TATTTATATGTATATACATGCACATATATATGAAAC [TGCATGCA_site1005]” to “ATTTCCCCAACGTGGGTGCATATATTTATGTGTGAA [GTGCAC_site9439]”, the “gcPBM binding intensity (ln)” value rises from 7.7 to 11.1.

First: CCGTTGAACATATATGCACACACATAAAATAAAAAA [CACACA_site8761]
Second: AAAAAATAAGATTGTACACACATAAATTCTTTGTCA [CACACA_site2089]
The “gcPBM binding intensity (ln)” value of the first is higher: 7.65 for the first, 6.85 for the second.

Compared with “AATCCTTCATATGTAGTGCATATTAACAAAATAAAA [GTGCAC_site9500]”, “TTTTGCAATAATGTTGCACACTAAATAGTCATATAT [CACACA_site7977]” is lower in “gcPBM binding intensity (ln)” value: 8.78 for the first, 7.61 for the second.
